# Results filed as inconclusive are left out. Active and inactive are the calls of the source. The calls were made as follows, unless noted: active = hit-call score of the fitted dose curve at least 0.9, where 1 is the maximum; inactive = score below 0.9.
# Columns and labels:
# [1] = molecular target: Paired box protein Pax-6 (Homo sapiens) (UniProt P26367); assay: ATG_Pax6_CIS: Attagene CIS-FACTORIAL HepG2 Assay for human Paired Box 6 (PAX6) (AID 2282956); settings: HepG2 CIS-FACTORIAL PAX6 reporter transcription, RNA readout; actives raise or lower the signal
# In short: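 Values derive from bidirectional curve fitting of reporter mRNA signal relative to DMSO. HepG2 cells bearing transfected cis-regulated MRTUs were exposed for 24 h; transcripts were read by RT-PCR and capillary electrophoresis.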
# [2] = ATG_PXRE_CIS: Attagene CIS-FACTORIAL HepG2 Assay for human Pregnane X Receptor Element (PXRE) (AID 2282957); settings: HepG2 Attagene CIS-FACTORIAL PXRE reporter, mRNA; actives raise or lower the signal
# In short: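 Bidirectional activity, baselined to DMSO, derived from reporter mRNA fluorescence (RT-PCR plus capillary electrophoresis) in HepG2 cells bearing cis-promoter reporter units, 24 h exposure.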
# [3] = ATG_PPRE_CIS: Attagene CIS-FACTORIAL HepG2 Assay for human Peroxisome Proliferator-activated Response Element (PPRE) (AID 2282958); settings: HepG2 PPRE cis-element reporter, Attagene transcription factor profiling; actives raise or lower the signal
# In short: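 HepG2 cells are transiently transfected with multiplexed cis-promoter reporter units to report endogenous PPAR activity. After 24 h dosing, reporter mRNA is read by RT-PCR and capillary electrophoresis. Fitting is bidirectional against DMSO.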
# [4] = ATG_RORE_CIS: Attagene CIS-FACTORIAL HepG2 Assay for human RAR-related Orphan Receptor Element (RORE) (AID 2282959); settings: HepG2 Attagene cis-factorial RORE reporter, mRNA; actives raise or lower the signal
# In short: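 HepG2 cells carrying transiently transfected cis-regulated reporter units; RORE-driven reporter mRNA quantified 24 h post-dosing by RT-PCR, 6-FAM primer extension, HpaI digestion and capillary electrophoresis. Bidirectional fit versus DMSO.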
# [5] = ATG_Sox_CIS: Attagene CIS-FACTORIAL HepG2 Assay for human SRY-box transcription factor (SOX) (AID 2282960); settings: HepG2 Attagene cis-factorial SOX reporter, mRNA; actives raise or lower the signal
# In short: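 HepG2 cells transiently transfected with multiple cis-regulated reporter units, then dosed for 24 h. Reporter mRNA quantified by RT-PCR, fluorescent labelling, HpaI digestion and capillary electrophoresis; bidirectional fit versus DMSO.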
# [6] = ATG_SREBP_CIS: Attagene CIS-FACTORIAL HepG2 Assay for human Sterol Regulatory Element Binding (SREBP) (AID 2282962); settings: HepG2 Attagene cis-factorial SREBP reporter, mRNA; actives raise or lower the signal
# In short: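 Values derive from bidirectional curve fitting with DMSO as baseline. The underlying measurement is reporter mRNA from cis-element-regulated units in transiently transfected HepG2, quantified by RT-PCR and capillary electrophoresis after 24 h exposure.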
# [7] = molecular target: Signal transducer and activator of transcription 3 (Homo sapiens) (UniProt P40763); assay: ATG_STAT3_CIS: Attagene CIS-FACTORIAL HepG2 Assay for human Signal Transducer and Activator of Transcription 3 (STAT3) (AID 2282963); settings: HepG2, Attagene cis-factorial STAT3 reporter transcription; actives raise or lower the signal
# In short: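 Cis-factorial format: endogenous transcription factors in HepG2 drive transfected reporter units. After 24 h treatment, reporter RNA was reverse-transcribed, amplified, FAM-labelled and HpaI-digested before CE analysis; activity scored in both directions against DMSO.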
# [8] = ATG_TCF_b_cat_CIS: Attagene CIS-FACTORIAL HepG2 Assay for human T-Cell-Factor with beta-catenin (TCF/b-cat) (AID 2282965); settings: HepG2 TCF/beta-catenin cis-reporter transcription, actives raise or lower the signal
# In short: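 Endogenous transcription factor activity is captured through cis-promoter reporter constructs transiently introduced into human HepG2 liver cells. Induced reporter mRNA is measured after 24 h and fitted bidirectionally relative to DMSO.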
# [9] = ATG_TAL_CIS: Attagene CIS-FACTORIAL HepG2 Assay for human TAL Basal Promoter (AID 2282966); settings: HepG2 Attagene cis-factorial TAL promoter reporter; actives raise or lower the signal;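 also: background control endpoint measuring basal TAL promoter reporter mRNA not a specific factor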
# In short: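 Human hepatoma HepG2 cells, transfected with promoter-regulated reporter units, were treated 24 h. Reporter transcript levels, measured through RT-PCR and capillary electrophoresis, were fitted for gain or loss relative to DMSO.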
# [10] = ATG_TGFb_CIS: Attagene CIS-FACTORIAL HepG2 Assay for human Transforming Growth Factor (TGF) (AID 2282967); settings: HepG2 Attagene CIS TGFb reporter, mRNA transcription; actives raise or lower the signal
# In short: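 Bidirectional fitting relative to DMSO gave the endpoint. Underlying data: reporter mRNA from HepG2 cells carrying transiently transfected cis-regulated reporter constructs, harvested 24 h after dosing and analyzed by RT-PCR and capillary electrophoresis.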
# [11] = ATG_VDRE_CIS: Attagene CIS-FACTORIAL HepG2 Assay for human Vitamin D Receptor Element (VDRE) (AID 2282968); settings: HepG2 VDRE cis-reporter transcription, actives raise or lower the signal
# In short: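 Measures endogenous factor activity through cis-element-driven reporter transcripts in transiently transfected HepG2. Cells are treated 24 h; reporter mRNA is quantified by RT-PCR and capillary electrophoresis; fitting is bidirectional.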
# [12] = molecular target: X-box-binding protein 1 (Homo sapiens) (UniProt P17861); assay: ATG_Xbp1_CIS: Attagene CIS-FACTORIAL HepG2 Assay for human X-box Binding Protein 1 (XBP1) (AID 2282972); settings: HepG2 XBP1 cis-element reporter, Attagene multiplex; actives raise or lower the signal
# In short: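 Human hepatoma HepG2, cis-element reporter system, 24 h treatment; mRNA quantified by RT-PCR/CE fluorescence; fit relative to DMSO.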
# [13] = molecular target: Estrogen-related receptor gamma (Homo sapiens) (UniProt P62508); assay: ATG_ERRg_TRANS: Attagene TRANS-FACTORIAL HepG2 Assay for human Estrogen-Related Receptor gamma (ERRg) (AID 2282977; active = hit-call score of the fitted dose curve at least 0.9, where 1 is the maximum;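 also: hits increase reporter signal over DMSO so potencies reflect activators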); settings: HepG2 Attagene TRANS reporter, ERRg transactivation
# In short: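 Exogenous NR-Gal4 chimera activity was assessed in HepG2 cells bearing transfected GAL4-UAS reporters. After 24 h dosing, total RNA underwent RT-PCR, fluorescent primer extension and HpaI digestion before capillary electrophoresis, with gain of signal scored against DMSO.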
# [14] = molecular target: Transcription factor Sp1 (Homo sapiens) (UniProt P08047); assay: ATG_Sp1_CIS: Attagene CIS-FACTORIAL HepG2 Assay for human Specificity Protein 1 (Sp1) (AID 2282961); settings: HepG2 Sp1 cis-reporter transcription, actives raise or lower the signal
# In short: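 HepG2 cells transiently transfected with multiplexed cis-regulated reporter constructs, chemical exposure 24 h. Reporter mRNA quantified by RT-PCR with capillary electrophoresis; bidirectional fit relative to DMSO.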
# [15] = molecular target: Steroid hormone receptor ERR1 (Homo sapiens) (UniProt P11474); assay: ATG_ERRa_TRANS: Attagene TRANS-FACTORIAL HepG2 Assay for human Estrogen-Related Receptor alpha (ERRa) (AID 2282971; active = hit-call score of the fitted dose curve at least 0.9, where 1 is the maximum); settings: HepG2 Attagene TRANS reporter, ERRa transactivation
# In short: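 Signal gain relative to DMSO for an ERRa-Gal4 chimeric receptor, read as reporter mRNA by RT-PCR/capillary electrophoresis. Human HepG2 liver cells, transient multiplex reporter transfection, 24 h chemical exposure.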
# [16] = ATG_TA_CIS: Attagene CIS-FACTORIAL HepG2 Assay for human TA Basal Promoter (AID 2282964); settings: HepG2 Attagene CIS-factorial TA basal promoter reporter; actives raise or lower the signal
# In short: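 Fluorescence from labelled RT-PCR reporter fragments, separated by capillary electrophoresis, gives the signal. Cells: HepG2 transiently carrying multiple reporter units, 24 h chemical dosing. Gain or loss relative to DMSO.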
# [17] = molecular target: Nuclear receptor subfamily 1 group I member 3 (Homo sapiens) (UniProt Q14994); assay: ATG_CAR_TRANS: Attagene TRANS-FACTORIAL HepG2 Assay for human Constitutive Androstane Receptor (CAR) (AID 2282969; active = hit-call score of the fitted dose curve at least 0.9, where 1 is the maximum;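 also: activators raise reporter mRNA above DMSO so AC50 marks induction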); settings: HepG2 Attagene TRANS-FACTORIAL CAR reporter
# In short: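 Signal is reporter mRNA induction relative to DMSO, measured 24 h after dosing by RT-PCR with fluorescent primer extension and capillary electrophoresis. Human HepG2 liver cells carried transiently transfected chimeric NR-Gal4/GAL4-UAS reporter constructs.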
# [18] = ATG_M_19_TRANS: Attagene TRANS-FACTORIAL HepG2 Assay for M19 Transcription Factor (Internal Marker) (AID 2282974; active = hit-call score of the fitted dose curve at least 0.9, where 1 is the maximum); settings: HepG2 Attagene TRANS-FACTORIAL M19 internal marker reporter
# In short: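 HepG2 transiently transfected with GAL4-UAS multiplex reporter constructs, exposed 24 h; reporter RNA quantified by RT-PCR, 6-FAM labeling, HpaI digestion and capillary electrophoresis; internal background marker fitted upward versus DMSO.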
# [19] = ATG_GAL4_TRANS: Attagene TRANS-FACTORIAL HepG2 Assay for GAL4 (Internal Marker) (AID 2282976; active = hit-call score of the fitted dose curve at least 0.9, where 1 is the maximum); settings: HepG2 Attagene TRANS GAL4 internal marker reporter
# In short: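 Liver HepG2 line bearing multiplexed GAL4-UAS reporter constructs; 24 h chemical treatment. Transcripts were quantified as fluorescent fragments on capillary electrophoresis after RT-PCR and HpaI cut, with activity fitted upward from DMSO.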
# Chain of Transcription factor Sp1 (Homo sapiens) (P08047 whole entry, looked up): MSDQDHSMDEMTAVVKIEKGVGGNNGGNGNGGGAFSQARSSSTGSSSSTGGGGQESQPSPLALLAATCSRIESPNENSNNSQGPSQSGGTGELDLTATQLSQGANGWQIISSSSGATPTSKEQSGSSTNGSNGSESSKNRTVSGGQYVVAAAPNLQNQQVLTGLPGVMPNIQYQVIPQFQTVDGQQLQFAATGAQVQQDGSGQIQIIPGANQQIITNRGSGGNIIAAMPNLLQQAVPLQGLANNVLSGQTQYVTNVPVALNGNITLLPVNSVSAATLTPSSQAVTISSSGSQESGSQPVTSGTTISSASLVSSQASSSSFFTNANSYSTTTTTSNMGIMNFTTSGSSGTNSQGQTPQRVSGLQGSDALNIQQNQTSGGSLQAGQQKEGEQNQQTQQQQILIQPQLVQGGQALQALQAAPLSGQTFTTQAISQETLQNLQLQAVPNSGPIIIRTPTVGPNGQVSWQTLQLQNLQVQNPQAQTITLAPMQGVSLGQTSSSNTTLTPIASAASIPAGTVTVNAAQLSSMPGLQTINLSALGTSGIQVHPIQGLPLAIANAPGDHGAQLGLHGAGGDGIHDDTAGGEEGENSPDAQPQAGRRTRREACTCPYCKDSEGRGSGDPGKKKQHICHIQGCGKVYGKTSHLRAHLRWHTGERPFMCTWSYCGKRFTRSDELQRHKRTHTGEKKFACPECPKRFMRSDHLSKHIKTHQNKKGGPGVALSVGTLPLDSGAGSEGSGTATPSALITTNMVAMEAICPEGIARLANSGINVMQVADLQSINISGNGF
# Chain of Paired box protein Pax-6 (Homo sapiens) (P26367 whole entry, looked up): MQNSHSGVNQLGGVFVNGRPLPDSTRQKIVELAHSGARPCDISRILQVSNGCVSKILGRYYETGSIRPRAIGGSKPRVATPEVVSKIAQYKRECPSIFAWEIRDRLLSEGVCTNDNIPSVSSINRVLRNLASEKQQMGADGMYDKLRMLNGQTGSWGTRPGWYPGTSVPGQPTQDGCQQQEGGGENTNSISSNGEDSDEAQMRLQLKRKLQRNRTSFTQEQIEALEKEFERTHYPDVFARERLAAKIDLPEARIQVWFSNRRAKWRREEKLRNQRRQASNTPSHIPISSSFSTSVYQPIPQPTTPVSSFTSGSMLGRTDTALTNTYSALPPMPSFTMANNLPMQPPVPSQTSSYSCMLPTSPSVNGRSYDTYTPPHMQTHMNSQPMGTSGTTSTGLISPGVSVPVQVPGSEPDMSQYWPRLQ
# Chain of Signal transducer and activator of transcription 3 (Homo sapiens) (P40763 whole entry, looked up): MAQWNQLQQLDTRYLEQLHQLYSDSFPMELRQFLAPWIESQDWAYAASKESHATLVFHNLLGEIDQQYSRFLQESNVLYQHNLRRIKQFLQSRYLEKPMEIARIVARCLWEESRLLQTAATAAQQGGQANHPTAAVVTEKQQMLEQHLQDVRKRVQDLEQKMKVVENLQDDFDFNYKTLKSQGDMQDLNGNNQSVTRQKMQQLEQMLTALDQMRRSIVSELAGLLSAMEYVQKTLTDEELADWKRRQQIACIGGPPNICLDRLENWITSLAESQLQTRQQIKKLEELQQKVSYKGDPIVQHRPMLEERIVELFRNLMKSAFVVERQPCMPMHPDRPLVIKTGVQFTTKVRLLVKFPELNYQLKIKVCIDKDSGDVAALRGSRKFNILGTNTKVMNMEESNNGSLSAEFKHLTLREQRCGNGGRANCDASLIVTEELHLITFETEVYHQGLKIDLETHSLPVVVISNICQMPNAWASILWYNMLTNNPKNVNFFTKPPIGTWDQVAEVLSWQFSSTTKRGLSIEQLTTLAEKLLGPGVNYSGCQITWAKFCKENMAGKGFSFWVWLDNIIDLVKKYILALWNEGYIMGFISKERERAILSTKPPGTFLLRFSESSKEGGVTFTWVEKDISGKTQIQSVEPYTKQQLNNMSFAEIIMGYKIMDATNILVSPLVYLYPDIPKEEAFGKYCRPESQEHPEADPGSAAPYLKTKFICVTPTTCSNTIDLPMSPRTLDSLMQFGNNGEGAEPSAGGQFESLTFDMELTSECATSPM
# Chain of Estrogen-related receptor gamma (Homo sapiens) (P62508 whole entry, looked up, the tested form may be a part): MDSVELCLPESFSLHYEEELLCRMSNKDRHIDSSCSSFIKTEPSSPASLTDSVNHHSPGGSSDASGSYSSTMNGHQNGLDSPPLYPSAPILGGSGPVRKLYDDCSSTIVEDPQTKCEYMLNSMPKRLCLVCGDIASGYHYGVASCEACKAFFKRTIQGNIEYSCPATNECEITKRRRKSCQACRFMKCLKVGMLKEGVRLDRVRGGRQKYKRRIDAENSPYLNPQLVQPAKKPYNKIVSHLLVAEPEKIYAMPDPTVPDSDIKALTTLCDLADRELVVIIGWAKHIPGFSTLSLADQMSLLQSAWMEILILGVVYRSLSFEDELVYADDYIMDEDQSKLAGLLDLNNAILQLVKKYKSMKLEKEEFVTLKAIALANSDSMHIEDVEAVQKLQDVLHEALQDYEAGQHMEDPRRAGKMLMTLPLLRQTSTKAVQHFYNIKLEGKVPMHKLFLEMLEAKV
# Chain of X-box-binding protein 1 (Homo sapiens) (P17861 whole entry, looked up): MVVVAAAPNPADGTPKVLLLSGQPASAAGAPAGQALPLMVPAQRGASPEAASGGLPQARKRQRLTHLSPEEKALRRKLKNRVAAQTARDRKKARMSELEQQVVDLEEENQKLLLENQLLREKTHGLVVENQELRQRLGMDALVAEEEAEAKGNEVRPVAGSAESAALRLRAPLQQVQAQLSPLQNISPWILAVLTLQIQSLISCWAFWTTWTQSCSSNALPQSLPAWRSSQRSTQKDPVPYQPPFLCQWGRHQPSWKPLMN
# Chain of Steroid hormone receptor ERR1 (Homo sapiens) (P11474 whole entry, looked up, the tested form may be a part): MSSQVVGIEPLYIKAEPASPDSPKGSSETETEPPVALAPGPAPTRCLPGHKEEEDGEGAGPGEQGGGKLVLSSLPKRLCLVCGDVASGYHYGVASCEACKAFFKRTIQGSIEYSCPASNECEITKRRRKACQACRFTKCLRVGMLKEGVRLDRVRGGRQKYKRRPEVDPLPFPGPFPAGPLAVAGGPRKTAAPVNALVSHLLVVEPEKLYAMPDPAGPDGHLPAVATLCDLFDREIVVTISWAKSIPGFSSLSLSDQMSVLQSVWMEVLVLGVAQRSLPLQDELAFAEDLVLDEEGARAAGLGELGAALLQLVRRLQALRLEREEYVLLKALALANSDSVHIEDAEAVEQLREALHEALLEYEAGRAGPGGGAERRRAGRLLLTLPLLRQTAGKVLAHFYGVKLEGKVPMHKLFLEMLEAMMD
# Chain of Nuclear receptor subfamily 1 group I member 3 (Homo sapiens) (Q14994 whole entry, looked up, the tested form may be a part): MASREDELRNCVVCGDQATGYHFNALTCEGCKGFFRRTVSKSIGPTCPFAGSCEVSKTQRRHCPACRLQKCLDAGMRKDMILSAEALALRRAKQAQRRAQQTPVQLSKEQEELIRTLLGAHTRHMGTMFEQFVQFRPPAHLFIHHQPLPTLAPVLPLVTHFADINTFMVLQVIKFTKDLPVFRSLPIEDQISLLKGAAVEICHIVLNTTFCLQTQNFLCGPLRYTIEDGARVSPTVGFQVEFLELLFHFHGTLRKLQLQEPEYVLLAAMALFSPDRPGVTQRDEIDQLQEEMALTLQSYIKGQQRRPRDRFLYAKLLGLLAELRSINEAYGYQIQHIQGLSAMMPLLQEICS
compound,measurement,setting,value
CCc1cc(Cc2cc(CC)cc(C(C)(C)C)c2O)c(O)c(C(C)(C)C)c1,AC50,[1],16.6 µM (active)
same,AC50,[2],0.0355 µM (active)
same,AC50,[3],11.1 µM (active)
same,AC50,[4],18.1 µM (active)
same,outcome,[5],inactive
same,outcome,[6],inactive
same,outcome,[7],inactive
same,outcome,[8],inactive
same,outcome,[9],inactive
same,outcome,[10],inactive
same,AC50,[11],4.77 µM (active)
same,AC50,[12],16.9 µM (active)
same,outcome,[13],inactive
C#CC(C)N(C)C(=O)Nc1ccc(Cl)cc1 (configuration not stated),outcome,[1],inactive
same,AC50,[2],8.86 µM (active)
same,outcome,[3],inactive
same,outcome,[4],inactive
same,outcome,[5],inactive
same,outcome,[14],inactive
same,outcome,[6],inactive
same,outcome,[7],inactive
same,outcome,[8],inactive
same,outcome,[10],inactive
same,outcome,[11],inactive
same,outcome,[15],inactive
same,outcome,[12],inactive
O=c1c(O)c(-c2ccc(O)cc2)oc2cc(O)cc(O)c12,outcome,[1],inactive
same,AC50,[2],39.1 µM (active)
same,outcome,[3],inactive
same,outcome,[4],inactive
same,outcome,[5],inactive
same,outcome,[14],inactive
same,outcome,[7],inactive
same,outcome,[16],inactive
same,outcome,[8],inactive
same,outcome,[9],inactive
same,outcome,[10],inactive
same,outcome,[17],inactive
same,outcome,[12],inactive
same,outcome,[13],inactive
CC(C)(C)c1ccc(C(=O)O)cc1,outcome,[1],inactive
same,outcome,[2],inactive
same,outcome,[3],inactive
same,outcome,[4],inactive
same,outcome,[5],inactive
same,outcome,[14],inactive
same,outcome,[7],inactive
same,outcome,[8],inactive
same,outcome,[9],inactive
same,outcome,[10],inactive
same,outcome,[11],inactive
same,outcome,[12],inactive
same,outcome,[18],inactive
same,outcome,[19],inactive
COc1ccc(CCN2CCC(Nc3nc4ccccc4n3Cc3ccc(F)cc3)CC2)cc1,outcome,[1],inactive
same,outcome,[2],inactive
same,outcome,[3],inactive
same,outcome,[4],inactive
same,outcome,[5],inactive
same,outcome,[14],inactive
same,AC50,[6],2.12 µM (active)
same,outcome,[7],inactive
same,outcome,[8],inactive
same,outcome,[9],inactive
same,outcome,[10],inactive
same,outcome,[11],inactive
same,outcome,[15],inactive
same,outcome,[12],inactive
same,outcome,[19],inactive
same,outcome,[13],inactive
CN(C)CCOc1ccc(/C(=C(/CCCl)c2ccccc2)c2ccccc2)cc1,outcome,[1],inactive
same,AC50,[2],1.18 µM (active)
same,outcome,[3],inactive
same,outcome,[4],inactive
same,outcome,[5],inactive
same,outcome,[6],inactive
same,outcome,[7],inactive
same,outcome,[16],inactive
same,outcome,[8],inactive
same,outcome,[10],inactive
same,outcome,[11],inactive
same,outcome,[12],inactive
same,outcome,[18],inactive
same,outcome,[19],inactive
CC1CCC(C(C)C)C(O)C1 (configuration not stated),outcome,[1],inactive
same,outcome,[2],inactive
same,outcome,[3],inactive
same,outcome,[4],inactive
same,outcome,[5],inactive
same,outcome,[14],inactive
same,outcome,[6],inactive
same,outcome,[7],inactive
same,outcome,[8],inactive
same,outcome,[10],inactive
same,outcome,[11],inactive
same,outcome,[12],inactive
same,outcome,[19],inactive
